Compounds without any hit were thinned out: in the full panel of roughly 79,000, 15% have a hit. Calls of active or inactive are those of the source. Cut-off read from the data, not from the text of the source: active = growth inhibition above about 70%; inactive = the rest.
Legend:
[1] = NCI Yeast Anticancer Drug Screen. Data for the wt1 strain (AID 149);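 note: 0% = growth of vehicle-treated wt1 cultures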; conditions: S. cerevisiae wt1 strain (SPY 50644) growth inhibition, stronger effect = higher value
Procedure, shortened: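 Compounds are added to wt1 yeast cultures. Growth is then measured. Inhibition is expressed relative to vehicle-treated controls.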

[2] = NCI Yeast Anticancer Drug Screen. Data for the rad50EPP+ strain (AID 151);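 note: 0% = growth of vehicle-treated control cultures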; conditions: S. cerevisiae rad50 mutant strain, stronger effect = higher value
Procedure, shortened: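 Strain rad50EPP+; compound exposure; % growth inhibition vs vehicle.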

[3] = NCI Yeast Anticancer Drug Screen. Data for the mgt1 strain (AID 153); conditions: S. cerevisiae mgt1 mutant growth inhibition, stronger effect = higher value
Procedure, shortened: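 Read-out: yeast growth inhibition vs vehicle control. Strain mgt1, drawn from a panel altered in DNA damage repair or cell cycle control.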

[4] = NCI Yeast Anticancer Drug Screen. Data for the rad50 strain (AID 155);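 note: 0% = growth of vehicle-only cultures of the same strain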; conditions: S. cerevisiae rad50 strain growth inhibition, stronger effect = higher value
Procedure, shortened: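 Inhibition values express reduced yeast growth in compound-treated cultures relative to vehicle-treated controls.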

[5] = NCI Yeast Anticancer Drug Screen. Data for the mec2-1 strain (AID 157); conditions: S. cerevisiae mec2-1 strain, stronger effect = higher value
Procedure, shortened: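 Cells of the genetically defined mec2-1 yeast strain are incubated with test compound. Inhibition of growth is calculated against vehicle-treated controls.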

[6] = NCI Yeast Anticancer Drug Screen. Data for the rad14 strain (AID 159);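 note: 0% = growth of vehicle-treated control cultures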; conditions: S. cerevisiae rad14 strain growth inhibition, stronger effect = higher value
Procedure, shortened: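 A mutant yeast strain defective in DNA damage repair is treated with compound; inhibition of its growth is scored against untreated, vehicle-exposed cultures.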

[7] = NCI Yeast Anticancer Drug Screen. Data for the sgs1 mgt1 strain (AID 161);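 note: 0% = growth of cultures given vehicle only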; conditions: S. cerevisiae sgs1 mgt1 strain, stronger effect = higher value
Procedure, shortened: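 Genetically altered yeast, compound exposure, growth inhibition relative to vehicle.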

[8] = NCI Yeast Anticancer Drug Screen. Data for the CLN2oe strain (AID 163);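 note: 0% = growth of vehicle-only control cultures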; conditions: S. cerevisiae CLN2oe strain, stronger effect = higher value
Procedure, shortened: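 Strain altered in cell-cycle control, incubated with compound; growth compared to solvent-treated controls.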

[9] = NCI Yeast Anticancer Drug Screen. Data for the cln2 rad14 strain (AID 165);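 note: 0% = growth equal to vehicle treated cultures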; conditions: S. cerevisiae cln2 rad14 strain, stronger effect = higher value
Procedure, shortened: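 The screen exposed genetically defined yeast (cln2 rad14) to test compounds and scored growth inhibition relative to vehicle-treated controls.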

[10] = NCI Yeast Anticancer Drug Screen. Data for the bub3 strain (AID 167); conditions: S. cerevisiae bub3 mutant strain, stronger effect = higher value
Procedure, shortened: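 Steps: expose the mutant yeast strain to compound; grow alongside vehicle-treated cultures; measure growth; express inhibition against the vehicle cultures.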

[11] = NCI Yeast Anticancer Drug Screen. Data for the wt2 strain (AID 169);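 note: 0% = growth of vehicle-treated yeast cultures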; conditions: S. cerevisiae wt2 strain growth inhibition, stronger effect = higher value
Procedure, shortened: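 Steps: yeast strain treated with compound; growth recorded; inhibition calculated relative to cultures given vehicle alone.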

[12] = NCI Yeast Anticancer Drug Screen. Data for the mlh1 strain (AID 171);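 note: 0% = growth of vehicle-treated control cultures of the same strain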; conditions: S. cerevisiae mlh1 strain growth inhibition, stronger effect = higher value
Procedure, shortened: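 Yeast screen: mutant strain plus compound, growth scored against vehicle control wells.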

[13] = NCI Yeast Anticancer Drug Screen. Data for the mlh1 rad18 strain (AID 175); conditions: S. cerevisiae mlh1 rad18 strain growth inhibition, stronger effect = higher value
Procedure, shortened: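 Compound-treated yeast growth, normalised to vehicle controls. Strain bears defined DNA repair mutations.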

[14] = NCI Yeast Anticancer Drug Screen. Data for the rad18 strain (AID 177); conditions: S. cerevisiae rad18 mutant growth inhibition, stronger effect = higher value
Procedure, shortened: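 Inhibition values reflect reduced yeast growth compared with vehicle-treated controls, using a strain engineered with a DNA damage repair defect.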

[15] = NCI Yeast Anticancer Drug Screen. Data for the rad52 strain (AID 147);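 note: 0% = growth of vehicle-treated control cultures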; conditions: S. cerevisiae rad52 mutant growth inhibition, stronger effect = higher value
Procedure, shortened: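 Genetically altered yeast (DNA damage repair defect) treated with compound; inhibition calculated relative to vehicle.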

[16] = NCI Yeast Anticancer Drug Screen. Data for the sgs1 strain (AID 173);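 note: 0% = growth of vehicle-only control cultures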; conditions: S. cerevisiae sgs1 mutant, stronger effect = higher value
Procedure, shortened: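 Inhibition of yeast growth served as the measure. The mutant strain was treated with each compound, and growth was normalised to cultures receiving vehicle alone.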

[17] = at 5.0 µM (retest, dose inferred, filed as 0.5)
[18] = at 50.0 µM (retest, dose inferred, filed as 5.0)

Measured: growth inhibition

O=C(/C=C\c1ccc(Cl)cc1Cl)c1cccs1
active: [7]; [18] 71% | [10]; [18] 85% | [13]; [18] 88% | [14]; at 33.0 µM 73% | [14]; at 100.0 µM 84%
inactive: [1]; at 1.2 µM -2% | [1]; at 3.7 µM 0% | [1]; at 11.0 µM -5% | [1]; at 33.0 µM -6% | [1]; at 100.0 µM -7% | [2]; at 1.2 µM 9% | [2]; at 3.7 µM 23% | [2]; at 11.0 µM 47% | [2]; at 33.0 µM 55% | [2]; at 100.0 µM 58% | [3]; at 1.2 µM -4% | [3]; at 3.7 µM -6% | [3]; at 11.0 µM -4% | [3]; at 33.0 µM 2% | [3]; at 100.0 µM 5% | [4]; at 1.2 µM -1% | [4]; at 3.7 µM -2% | [4]; [17] 0% | [4]; at 11.0 µM 0% | [4]; at 33.0 µM 0% | [4]; [18] 61% | [4]; at 50.0 µM -9.15% | [4]; at 100.0 µM 5% | [5]; at 1.2 µM -6% | [5]; at 3.7 µM -2% | [5]; [17] -10% | [5]; at 11.0 µM 1% | [5]; at 33.0 µM 10% | [5]; [18] 18% | [5]; at 50.0 µM -6.25% | [5]; at 100.0 µM 10% | [6]; at 1.2 µM -2% | [6]; at 3.7 µM 1% | [6]; at 11.0 µM 5% | [6]; at 33.0 µM 9% | [6]; at 100.0 µM 7% | [7]; [17] 0% | [7]; at 50.0 µM 10.2% | [8]; at 1.2 µM -9% | [8]; at 3.7 µM -21% | [8]; at 11.0 µM -17% | [8]; at 33.0 µM -14% | [8]; at 100.0 µM -18% | [9]; [17] 9% | [9]; [18] 27% | [9]; at 50.0 µM -29.9% | [10]; at 1.2 µM 10% | [10]; at 3.7 µM 22% | [10]; [17] 30% | [10]; at 11.0 µM 38% | [10]; at 33.0 µM 47% | [10]; at 50.0 µM 54.9% | [10]; at 100.0 µM 48% | [11]; at 1.2 µM -5% | [11]; at 3.7 µM -1% | [11]; at 11.0 µM -3% | [11]; at 33.0 µM 4% | [11]; at 100.0 µM 7% | [12]; at 1.2 µM -4% | [12]; at 3.7 µM 0% | [12]; at 11.0 µM 1% | [12]; at 33.0 µM 7% | [12]; at 100.0 µM 12% | [13]; [17] 27% | [13]; at 50.0 µM 1.1% | [14]; at 1.2 µM 3% | [14]; at 3.7 µM 6% | [14]; at 11.0 µM 29%

COC1C=COC2(C)Oc3c(C)c(O)c4c(c3C2=O)/C(=N/C2CCC(O)OC2C)C=C(NC(=O)/C(C)=C\C(=O)C2CC2C(O)C(C)C(O)C(C)C(OC(C)=O)C1C)C4=O (stereo unspecified)
active: [15]; at 100.0 µM 92% | [4]; at 100.0 µM 90% | [5]; at 100.0 µM 92% | [6]; at 100.0 µM 87% | [9]; at 50.0 µM 81.4% | [10]; at 100.0 µM 91% | [12]; at 100.0 µM 73% | [16]; at 100.0 µM 89%
inactive: [15]; at 1.2 µM 0% | [15]; at 3.7 µM -2% | [15]; at 11.0 µM -4% | [15]; at 33.0 µM 17% | [2]; at 1.2 µM -2% | [2]; at 3.7 µM -10% | [2]; at 11.0 µM -14% | [2]; at 33.0 µM -7% | [2]; at 100.0 µM -6% | [4]; at 1.2 µM -2% | [4]; at 3.7 µM -3% | [4]; [17] -16% | [4]; at 11.0 µM -2% | [4]; at 33.0 µM 10% | [4]; [18] 37% | [4]; at 50.0 µM 9.3% | [5]; at 1.2 µM 0% | [5]; at 3.7 µM 0% | [5]; [17] 2% | [5]; at 11.0 µM -6% | [5]; at 33.0 µM 1% | [5]; [18] 27% | [5]; at 50.0 µM 30.6% | [6]; at 1.2 µM -4% | [6]; at 3.7 µM -4% | [6]; at 11.0 µM -3% | [6]; at 33.0 µM 16% | [7]; [17] -6% | [7]; [18] 56% | [7]; at 50.0 µM 33.5% | [8]; at 1.2 µM -11% | [8]; at 3.7 µM -11% | [8]; at 11.0 µM -8% | [8]; at 33.0 µM 3% | [8]; at 100.0 µM 53% | [9]; [17] 15% | [9]; [18] 57% | [10]; at 1.2 µM -6% | [10]; at 3.7 µM -6% | [10]; [17] -19% | [10]; at 11.0 µM -2% | [10]; at 33.0 µM -5% | [10]; [18] 7% | [10]; at 50.0 µM 23.4% | [12]; at 1.2 µM 3% | [12]; at 3.7 µM 1% | [12]; at 11.0 µM -1% | [12]; at 33.0 µM 28% | [16]; at 1.2 µM 0% | [16]; at 3.7 µM -76% | [16]; at 11.0 µM 3% | [16]; at 33.0 µM 37% | [13]; [17] -7% | [13]; [18] 48% | [13]; at 50.0 µM 17.9% | [14]; at 1.2 µM 0% | [14]; at 3.7 µM 0% | [14]; at 11.0 µM -4% | [14]; at 33.0 µM 10% | [14]; at 100.0 µM 48%
